# Experimental data taken from PubChem BioAssay (NCI).
# About 83,000 compounds went through this panel and 20% of them were active in at least one assay; those are over-represented in the sample as a whole.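 Assay: single dose, 48 h. Readout: percent growth (0 = no net growth; negative = cell death). Active: <10.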 Values without a mark were called inactive. Calls of active or inactive are those of the source.
# System: SK-MEL-5 melanoma
# Experiment: NCI-60 one-dose screen, 48 h (100 = growth as untreated, 0 = no growth, -100 = all killed)
# Conditions: 10 µM unless noted
row,SMILES,growth
1,COc1ccc2c(c1)NC(=O)CN2c1nc(NC2CC2)nc2ccccc12,-55.3% (active)
2,Nc1c(C(=O)Nc2cccc(Cl)c2Cl)sc2nc3c(cc12)C(=O)CCC3,49.8%
3,CC(=O)Nc1ccc(S(=O)(=O)N2C(=O)CCC2C(=O)Nc2ccc(Br)cc2)cc1 (stereo unspecified),17.6%
4,Nc1nc(-c2cc3ccccc3o2)cc(=O)c(=O)[nH]1,90.4%
5,Cc1nn(-c2ccc(Cl)cc2)c(=O)n1CCOc1ccccc1Cl,105%
6,Cc1cc(C(=O)CSc2nc3ccccc3c(=O)[nH]2)c(C)n1C,98.4%
7,Cc1ccc(C2=NN(c3ccc(S(=O)(=O)NC(=O)NCc4ccccc4)cc3)C(c3ccc(N(C)C)cc3)C2)c(C)c1 (stereo unspecified),12.2%
8,O=C(/C=C/CN1CCOCC1)Nc1cc2c(Nc3cccc(Cl)c3F)ncnc2cc1OCCOC(F)F,86.9%
9,COc1ccc(/C(=N/O)c2cc(OC)c(OC)c(OC)c2)c(OC)c1N,14.4%
10,O=[N+]([O-])c1ccc(S(=O)(=O)N2CCN(c3ccnc4cc(Cl)ccc34)CC2)c([N+](=O)[O-])c1,98.8%
11,Cc1cc(N/C=c2\sc3ncnn3c2=O)no1,99.2%
12,O=C(Nc1ccc(F)c(Cl)c1)c1n[nH]c(=O)c2ccccc12,90.9%
13,O=C(CCCn1c(=O)c2sc3ccccc3c2n2nnc(-c3ccccc3)c12)NCCc1cnc[nH]1,-69.6% (active)
14,CC1=C(C#N)C(C)(C)C(C#N)=C(C)N1,101%
15,COc1cc(CCn2nnc3c(Nc4ccc(N5CCOCC5)cc4)ncnc32)cc(OC)c1,93.6%
16,COc1ccc(-c2cn[nH]c2-c2cc(OC)c3c(c2)OCO3)cc1,32%
17,Cc1ccc(OCCn2c(C)nn(-c3ccc(Cl)cc3)c2=O)cc1,109%
18,O=C(Nc1ccc(I)cc1)c1cc([N+](=O)[O-])ccc1O,-0.402% (active)
19,O=C(NNC(=S)Nc1ccccc1)c1ccccn1,13.8%

row,SMILES,growth
1,COc1ccc(-c2cn[nH]c2-c2cc(OC)c3c(c2)OCCO3)cc1,25.4%
2,COc1cc(Cn2c(SCCC(=O)Nc3ccc(F)cc3)nc3ccccc3c2=O)cc(OC)c1OC,85%
3,COc1cc(-c2cc(/C=C3\CCCCC3=O)[nH]n2)cc(OC)c1OC,92.8%
4,Cc1ccc(S(=O)(=O)NCCCNc2nccc(-c3c(-c4ccccc4)nc4sccn34)n2)cc1,45%
5,O=C1C2=C(C(=O)c3c(O)ccc(O)c31)N(c1cccnc1)Cc1ccccc1O2,11.4%
6,COc1ccc(NC(=O)CSc2nc3ccc(Cl)cc3c(=O)n2-c2ccccc2C(F)(F)F)c(OC)c1OC,89.7%
7,CC(C)C[C@H](NC(=O)[C@@H](Cc1ccccc1)n1ccc(Nc2ccccc2)cc1=O)B(O)O,-68.2% (active)
8,Cc1cccc(NC(=O)c2sc3nc4c(cc3c2N)CCCC4)c1,33.9%
9,O=c1oc2c([nH]c3ccc4ccccc4c32)c2ccccc12,85.5%
10,CC1CCc2c(sc(NC(=O)CSc3nnc4ccccn34)c2C(N)=O)C1 (stereo unspecified),99.3%
11,CC1Cc2c(N(C)C)ncnc2N(C)c2ccc(Cl)cc21 (stereo unspecified),11.1%
12,CCC(=O)Oc1cc(/C=C/C(=O)O[C@H]2C[C@H]3CN4CCc5c([nH]c6cc(OC)ccc56)[C@@H]4C[C@@H]3[C@@H](C(=O)OC)[C@@H]2OC)ccc1OC,82.9%
13,CN(C)C/C=C/C(=O)Nc1cc2c(Nc3cccc(Cl)c3F)ncnc2cc1OCCOC(F)F,73.4%
14,O=C1Nc2cc(Cl)ccc2Oc2cc(Oc3ccccc3)ccc21,34.5%
15,c1cncc(CNc2ccccc2-c2nnc(Nc3ccc4c(c3)OCCO4)o2)c1,-9.92% (active)
16,COC1=CC(c2ccc[nH]2)=N/C1=C\c1[nH]c(C)c(C(=O)CCCCC(=O)Oc2ccc3c(c2)CCC2C3CC[C@]3(C)[C@@H](O)CC[C@@H]23)c1C (stereo partly specified),47.8%
17,COc1ccc(/C=c2\sc3n(c2=O)C2C(NN=3)N(C)C(=O)N2C)cc1 (stereo unspecified),6.02% (active)
18,Cc1sc(N=Nc2ccc(N(C)C)cc2)[n+]([O-])c1C,99%
19,COc1cc(/C=C/C(=O)c2ccccc2O)ccc1OCCCOc1cc2c(cc1OC)C(=O)N1CCC[C@H]1C=N2,-76.5% (active)

# System: UACC-62 melanoma
# Experiment: as above
# Conditions: 10 µM unless noted
row,SMILES,growth
1,COc1ccc2c(c1)NC(=O)CN2c1nc(NC2CC2)nc2ccccc12,26.1%
2,Nc1c(C(=O)Nc2cccc(Cl)c2Cl)sc2nc3c(cc12)C(=O)CCC3,64.6%
3,CC(=O)Nc1ccc(S(=O)(=O)N2C(=O)CCC2C(=O)Nc2ccc(Br)cc2)cc1 (stereo unspecified),15.3%
4,Nc1nc(-c2cc3ccccc3o2)cc(=O)c(=O)[nH]1,94.6%
5,Cc1nn(-c2ccc(Cl)cc2)c(=O)n1CCOc1ccccc1Cl,101%
6,Cc1cc(C(=O)CSc2nc3ccccc3c(=O)[nH]2)c(C)n1C,90.5%
7,Cc1ccc(C2=NN(c3ccc(S(=O)(=O)NC(=O)NCc4ccccc4)cc3)C(c3ccc(N(C)C)cc3)C2)c(C)c1 (stereo unspecified),54.7%
8,O=C(/C=C/CN1CCOCC1)Nc1cc2c(Nc3cccc(Cl)c3F)ncnc2cc1OCCOC(F)F,72%
9,COc1ccc(/C(=N/O)c2cc(OC)c(OC)c(OC)c2)c(OC)c1N,31.7%
10,O=[N+]([O-])c1ccc(S(=O)(=O)N2CCN(c3ccnc4cc(Cl)ccc34)CC2)c([N+](=O)[O-])c1,81.8%
11,Cc1cc(N/C=c2\sc3ncnn3c2=O)no1,94%
12,O=C(Nc1ccc(F)c(Cl)c1)c1n[nH]c(=O)c2ccccc12,81.4%
13,O=C(CCCn1c(=O)c2sc3ccccc3c2n2nnc(-c3ccccc3)c12)NCCc1cnc[nH]1,-78.5% (active)
14,CC1=C(C#N)C(C)(C)C(C#N)=C(C)N1,105%
15,COc1cc(CCn2nnc3c(Nc4ccc(N5CCOCC5)cc4)ncnc32)cc(OC)c1,91.5%
16,COc1ccc(-c2cn[nH]c2-c2cc(OC)c3c(c2)OCO3)cc1,15.8%
17,Cc1ccc(OCCn2c(C)nn(-c3ccc(Cl)cc3)c2=O)cc1,103%
18,O=C(Nc1ccc(I)cc1)c1cc([N+](=O)[O-])ccc1O,0.385% (active)
19,O=C(NNC(=S)Nc1ccccc1)c1ccccn1,5% (active)

row,SMILES,growth
1,COc1ccc(-c2cn[nH]c2-c2cc(OC)c3c(c2)OCCO3)cc1,37.6%
2,COc1cc(Cn2c(SCCC(=O)Nc3ccc(F)cc3)nc3ccccc3c2=O)cc(OC)c1OC,76.4%
3,COc1cc(-c2cc(/C=C3\CCCCC3=O)[nH]n2)cc(OC)c1OC,106%
4,Cc1ccc(S(=O)(=O)NCCCNc2nccc(-c3c(-c4ccccc4)nc4sccn34)n2)cc1,36.5%
5,O=C1C2=C(C(=O)c3c(O)ccc(O)c31)N(c1cccnc1)Cc1ccccc1O2,-76.5% (active)
6,COc1ccc(NC(=O)CSc2nc3ccc(Cl)cc3c(=O)n2-c2ccccc2C(F)(F)F)c(OC)c1OC,68.7%
7,CC(C)C[C@H](NC(=O)[C@@H](Cc1ccccc1)n1ccc(Nc2ccccc2)cc1=O)B(O)O,-77.1% (active)
8,Cc1cccc(NC(=O)c2sc3nc4c(cc3c2N)CCCC4)c1,26.5%
9,O=c1oc2c([nH]c3ccc4ccccc4c32)c2ccccc12,93.8%
10,CC1CCc2c(sc(NC(=O)CSc3nnc4ccccn34)c2C(N)=O)C1 (stereo unspecified),101%
11,CC1Cc2c(N(C)C)ncnc2N(C)c2ccc(Cl)cc21 (stereo unspecified),33.2%
12,CCC(=O)Oc1cc(/C=C/C(=O)O[C@H]2C[C@H]3CN4CCc5c([nH]c6cc(OC)ccc56)[C@@H]4C[C@@H]3[C@@H](C(=O)OC)[C@@H]2OC)ccc1OC,82.9%
13,CN(C)C/C=C/C(=O)Nc1cc2c(Nc3cccc(Cl)c3F)ncnc2cc1OCCOC(F)F,53.5%
14,O=C1Nc2cc(Cl)ccc2Oc2cc(Oc3ccccc3)ccc21,59.6%
15,c1cncc(CNc2ccccc2-c2nnc(Nc3ccc4c(c3)OCCO4)o2)c1,39.8%
16,COC1=CC(c2ccc[nH]2)=N/C1=C\c1[nH]c(C)c(C(=O)CCCCC(=O)Oc2ccc3c(c2)CCC2C3CC[C@]3(C)[C@@H](O)CC[C@@H]23)c1C (stereo partly specified),57.9%
17,COc1ccc(/C=c2\sc3n(c2=O)C2C(NN=3)N(C)C(=O)N2C)cc1 (stereo unspecified),41.9%
18,Cc1sc(N=Nc2ccc(N(C)C)cc2)[n+]([O-])c1C,99.2%
19,COc1cc(/C=C/C(=O)c2ccccc2O)ccc1OCCCOc1cc2c(cc1OC)C(=O)N1CCC[C@H]1C=N2,-82.4% (active)
